# The full list was thinned out, with the strongest signals kept by preference.
# B1: SfaEH (Escherichia coli), Q1RDG5 (protein)
# chain: LLCRNNQTGQVFNSGDTSFRVNVSPVVQYDKSISVLDLSQLVSCQNEDSTGQNYDYLKILKGSGFSPALDTKTYGRLDFTSRPTGYARQLPLQFDLQVTEAFYQYGVWKPFPAKLYLYPAPGVFGKVINNGDLLATLYVNKFSTKGQEAGERNFTWRFYATNDVYIQTGTCRVSSNNVKVDLPSYPGGPVTVPLTVRCDQTQSVSYTLSGPVTGSGNTVFANTAASGSGGVGIQLSDNVGPVPAGQPRSLGQVGSSPVSLGLKASYALTGQASPTPGAVQSVINVTFSYN
# Key:
# Test in all cases: glycan array binding signal (z-score within array); higher = stronger binding
# Conditions in all cases: glycan notation: IUPAC condensed, linker removed
# [1] = biological target: Glc(a1-4)Glc(a1-4)Glc(a1-4)Glc
# In short: (§1)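 The binding signal is a Z-score computed within each array. Data were drawn from 3228 arrays in the Consortium for Functional Glycomics database, restricted to those with a known protein sequence. Scores were averaged over arrays of the same protein sequence at different concentrations or buffers, and over linkers, and negative values can be taken as non-binding.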
# [2] = biological target: GlcNAc(a1-4)Gal(b1-3)GlcNAc
# In short: as §1
# [3] = biological target: GlcNAc(a1-4)Gal(b1-4)GlcNAc(b1-3)Gal(b1-4)Glc
# In short: as §1
# [4] = biological target: GlcNAc(b1-2)Man(a1-3)[GlcNAc(b1-2)Man(a1-6)]Man(b1-4)GlcNAc(b1-4)GlcNAc
# In short: as §1
# [5] = biological target: GlcNAc(b1-2)[GlcNAc(b1-6)]Man(a1-6)[GlcNAc(b1-2)Man(a1-3)]Man(b1-4)GlcNAc(b1-4)GlcNAc
# In short: as §1
# [6] = biological target: GlcNAc(b1-3)Gal(b1-4)GlcNAc(b1-2)[GlcNAc(b1-3)Gal(b1-4)GlcNAc(b1-6)]Man(a1-6)[GlcNAc(b1-3)Gal(b1-4)GlcNAc(b1-2)Man(a1-3)]Man(b1-4)GlcNAc(b1-4)GlcNAc
# In short: as §1
# [7] = biological target: GlcNAc(b1-3)Gal(b1-4)GlcNAc(b1-3)[GlcNAc(b1-3)Gal(b1-4)GlcNAc(b1-3)]GalNAc
# In short: as §1
# [8] = biological target: Man(a1-2)Man(a1-3)[Man(a1-2)Man(a1-6)]Man(a1-6)[Man(a1-2)Man(a1-2)Man(a1-3)]Man
# In short: as §1
# Man(b1-4)GlcNAc = biological target: Man(b1-4)GlcNAc
# In short: as §1
# [9] = biological target: Neu5Ac(a2-3)Gal(b1-3)GlcNAc(b1-2)Man(a1-3)[Neu5Ac(a2-3)Gal(b1-3)GlcNAc(b1-2)Man(a1-6)]Man(b1-4)GlcNAc(b1-4)GlcNAc
# In short: as §1
# [10] = biological target: Neu5Ac(a2-3)Gal(b1-3)GlcNAc(b1-4)Gal(b1-4)Glc
# In short: as §1
# [11] = biological target: Neu5Ac(a2-3)Gal(b1-4)GlcNAc(b1-3)Gal(b1-4)GlcNAc(b1-3)Gal(b1-4)GlcNAc
# In short: as §1
# [12] = biological target: Neu5Ac(a2-3)Gal(b1-4)GlcNAc(b1-6)[Gal(b1-3)]GalNAc
# In short: as §1
# [13] = biological target: Neu5Ac(a2-3)Gal(b1-4)[Fuc(a1-3)]GlcNAc(b1-3)Gal(b1-4)[Fuc(a1-3)]GlcNAc(b1-3)Gal(b1-4)[Fuc(a1-3)]GlcNAc
# In short: as §1
# [14] = biological target: Neu5Ac(a2-3)[Neu5Ac(a2-6)]GalNAc
# In short: as §1
# [15] = biological target: Neu5Ac(a2-6)Gal(b1-4)GlcNAc(b1-2)[Neu5Ac(a2-6)Gal(b1-4)GlcNAc(b1-6)]Man(a1-6)[Neu5Ac(a2-6)Gal(b1-4)GlcNAc(b1-2)Man(a1-3)][GlcNAc(b1-4)]Man(b1-4)GlcNAc(b1-4)GlcNAc
# In short: as §1
# [16] = biological target: Neu5Ac(a2-6)Gal(b1-4)GlcNAc(b1-3)Gal(b1-3)GlcNAc
# In short: as §1
# [17] = biological target: Neu5Ac(a2-6)Gal(b1-4)GlcNAc(b1-3)Gal(b1-4)GlcNAc(b1-6)[Gal(b1-3)]GalNAc
# In short: as §1
# [18] = biological target: Neu5Ac(a2-6)Gal(b1-4)GlcNAc(b1-3)Gal(b1-4)[Fuc(a1-3)]GlcNAc(b1-3)Gal(b1-4)[Fuc(a1-3)]GlcNAc
# In short: as §1
# [19] = biological target: Neu5Ac(a2-6)Gal(b1-4)GlcNAc(b1-3)[Neu5Ac(a2-6)Gal(b1-4)GlcNAc(b1-6)]GalNAc
# In short: as §1
# [20] = biological target: Neu5Ac(a2-6)Gal(b1-4)GlcNAc(b1-6)[Gal(b1-3)]GalNAc
# In short: as §1
# [21] = biological target: Neu5Ac(a2-6)GlcNAc(b1-4)GlcNAc
# In short: as §1
# [22] = biological target: Neu5Ac(a2-6)GlcNAc(b1-4)GlcNAc(b1-4)GlcNAc
# In short: as §1
# [23] = biological target: Neu5Ac(a2-8)Neu5Ac(a2-3)Gal(b1-4)Glc
# In short: as §1
# [24] = biological target: Neu5Ac(a2-8)Neu5Ac(a2-8)Neu5Ac(a2-3)Gal(b1-4)Glc
# In short: as §1
# [25] = biological target: Neu5Ac(a2-8)Neu5Gc(a2-3)Gal(b1-4)GlcNAc
# In short: as §1
# [26] = biological target: Neu5Gc(a2-3)Gal(b1-4)GlcNAc(b1-3)Gal(b1-4)GlcNAc(b1-2)Man(a1-3)[Neu5Gc(a2-3)Gal(b1-4)GlcNAc(b1-3)Gal(b1-4)GlcNAc(b1-2)Man(a1-6)]Man(b1-4)GlcNAc(b1-4)GlcNAc
# In short: as §1
# [27] = biological target: Neu5Gc(a2-8)Neu5Gc(a2-6)Gal(b1-4)GlcNAc
# In short: as §1
binder,measurement,setting,value
B1,glycan array binding signal (z-score),[1],-0.651
same,glycan array binding signal (z-score),[2],-0.403
same,glycan array binding signal (z-score),[3],-0.748
same,glycan array binding signal (z-score),[4],0.345
same,glycan array binding signal (z-score),[5],-0.668
same,glycan array binding signal (z-score),[6],2.3
same,glycan array binding signal (z-score),[7],0.026
same,glycan array binding signal (z-score),[8],0.008
same,glycan array binding signal (z-score),Man(b1-4)GlcNAc,-0.49
same,glycan array binding signal (z-score),[9],-0.547
same,glycan array binding signal (z-score),[10],-0.421
same,glycan array binding signal (z-score),[11],7.11
same,glycan array binding signal (z-score),[12],2.32
same,glycan array binding signal (z-score),[13],0.9
same,glycan array binding signal (z-score),[14],3.69
same,glycan array binding signal (z-score),[15],-0.534
same,glycan array binding signal (z-score),[16],-0.233
same,glycan array binding signal (z-score),[17],0.079
same,glycan array binding signal (z-score),[18],-0.154
same,glycan array binding signal (z-score),[19],2.22
same,glycan array binding signal (z-score),[20],0.841
same,glycan array binding signal (z-score),[21],-0.508
same,glycan array binding signal (z-score),[22],1.19
same,glycan array binding signal (z-score),[23],0.69
same,glycan array binding signal (z-score),[24],0.437
same,glycan array binding signal (z-score),[25],-0.786
same,glycan array binding signal (z-score),[26],-0.442
same,glycan array binding signal (z-score),[27],2.33

# Reference: the supplement of paper PMC8728848
